Measured values taken from PubChem BioAssay AID493151 (Sanford-Burnham Center for Chemical Genomics, 2011).
The campaign covered roughly 1,400 compounds. About 860 (61%) were called active.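 The calls were made as follows: active = inhibition reaching a set limit, 80% of the first screen's cutoff, at 20 µM in any replicate; inactive = the rest.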 The set was probably picked from earlier hits. Shown is part of a subset that was picked to be rich in actives.

Each compound was assayed against DNA dC->dU-editing enzyme APOBEC-3A (Homo sapiens) (UniProt P31941) (assay: A3A ssDNA deamination blockers, replicate testing – biochemical, single concentration, fluorescence readout, selectivity assay for APOBEC3G inhibitor project, confirmation (AID 493151;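 also: plate controls were DMSO wells with A3A for no effect and wells lacking A3A enzyme for full effect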)). Conditions: recombinant A3A, ssDNA deaminase UDG fluorescence assay; at 20 µM; hits give high values.
Chain of DNA dC->dU-editing enzyme APOBEC-3A (Homo sapiens) (P31941 whole entry, looked up): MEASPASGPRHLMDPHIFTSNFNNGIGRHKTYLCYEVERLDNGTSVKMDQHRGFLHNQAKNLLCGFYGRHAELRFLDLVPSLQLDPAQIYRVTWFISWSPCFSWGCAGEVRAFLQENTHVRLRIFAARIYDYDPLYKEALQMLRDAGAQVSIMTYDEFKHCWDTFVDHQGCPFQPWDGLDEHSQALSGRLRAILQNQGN

SMILES	inhibition
O=C(O)CCn1cc(C=C2C(=O)NC(=S)NC2=O)c(-c2cccc(Br)c2)n1	52.3% (active)
CCN(CC)CCOC(=O)c1cc2cc(COC)ccc2o1	80.1% (active)
